In PubChem BioAssay (Tox21):
Records with an inconclusive call do not appear. Calls of active or inactive are those of the source. Unless noted, calls come from the whole dose curve.

Legend:
[1] = Nuclear factor erythroid 2-related factor 2/antioxidant responsive element (Nrf2/ARE) small molecule agonists: qHTS cell viability counter screen in human keratinocytes (AID 1919968; active = well fitted curve in the direction sought with a large enough effect in the repeat runs; an effect the other way counts as inactive or inconclusive; note: nearly all actives have a fitted effect of over 55% in size)
In short: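 Cytotoxicity was multiplexed with the Nrf2/ARE luciferase assay in the same wells. Stably transfected HaCaT keratinocytes were treated with test compounds for 23 h at 37 C. Cell viability was then measured by CellTiter-Fluor fluorescence.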

[2] = Nuclear factor erythroid 2-related factor 2/antioxidant responsive element (Nrf2/ARE) small molecule agonists: luciferase reporter gene qHTS assay in human keratinocytes (AID 1919969); note: nearly all actives have a fitted effect of over 35% in size
[3] = target: KiSS-1 receptor (Homo sapiens) (UniProt Q969F8); test: Human kisspeptin (KISS1R) small molecule agonists, calcium flux assay in KISS1R-HEK293 cells (AID 1920064; active = well fitted curve in the direction sought with a large enough effect in the repeat runs; an effect the other way counts as inactive or inconclusive)
Sequence of KiSS-1 receptor (Homo sapiens) (Q969F8 whole entry, looked up): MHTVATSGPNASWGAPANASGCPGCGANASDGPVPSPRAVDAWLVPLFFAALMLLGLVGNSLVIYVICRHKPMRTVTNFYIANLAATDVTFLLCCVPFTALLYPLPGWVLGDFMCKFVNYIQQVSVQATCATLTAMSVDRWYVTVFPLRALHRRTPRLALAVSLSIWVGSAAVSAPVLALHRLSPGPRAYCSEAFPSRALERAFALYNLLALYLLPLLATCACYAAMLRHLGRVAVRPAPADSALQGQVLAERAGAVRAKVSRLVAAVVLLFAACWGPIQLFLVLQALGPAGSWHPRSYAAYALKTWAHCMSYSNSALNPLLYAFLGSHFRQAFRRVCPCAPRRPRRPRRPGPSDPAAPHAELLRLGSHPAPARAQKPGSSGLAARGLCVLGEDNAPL
In short: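 Agonist activity is monitored as intracellular calcium rise in engineered HEK293 cells carrying human KISS1R. Cells are dye-loaded for 1 h at 37 C before compound addition, and fluorescence is recorded for 3 min.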

[4] = G protein-coupled receptor (GPCR) small molecule agonists, calcium flux assay: HEK293 wild type cell line counter screen (AID 1920065)
In short: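 Seed cells, incubate 18 h (37 C, 5% CO2); add calcium dye, 1 h at 37 C; pin-transfer compounds, ATP control or DMSO; read fluorescence 480/540 nm each second for 3 min.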

[5] = p53 small molecule agonists, cell-based qHTS assay with rat liver microsomes (AID 1963578)
In short: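 p53RE-bla cells were exposed to compounds together with rat liver microsomes (0.5 mg/mL final) and NADPH (0.5 mg/mL final) for 16 h at 37 C, then read by LiveBLAzer beta-lactamase fluorescence after 2 h at room temperature.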

[6] = p53 small molecule agonists, cell-based qHTS assay with human liver microsomes: qHTS cell viability counter screen (AID 1963579); note: nearly all actives have a fitted effect of over 45% in size
In short: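 p53RE-bla cells (4,000/well) were pre-incubated 5 h at 37 C, then given compounds in DMSO plus human liver microsomes (0.5 mg/mL final) and NADPH (0.5 mg/mL final) for 16 h at 37 C. Viability was read by CellTiter-Glo luminescence.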

[7] = p53 small molecule agonists, cell-based qHTS assay with rat liver microsomes: qHTS cell viability counter screen (AID 1963580); note: nearly all actives have a fitted effect of over 45% in size
In short: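 Counter screen for cytotoxicity under metabolic activation: rat liver microsomes and NADPH, 0.5 mg/mL final each, added with compounds to p53RE-bla HCT-116 cells; 16 h at 37 C, then ATP luminescence read.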

[8] = p53 small molecule agonists, cell-based qHTS assay: qHTS cell viability counter screen (AID 1963581); note: nearly all actives have a fitted effect of over 45% in size
In short: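 Viability was counter-screened in parallel with the p53 agonist reporter by measuring intracellular ATP luminescence in the same HCT-116 p53RE-bla wells after 16 h compound treatment at 37 C.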

[9] = p53 small molecule agonists, cell-based qHTS assay (AID 1963582; active = well fitted activation curve with a large enough effect in the signal ratio in the repeat runs, not every such curve was filed as active; the % refers to the signal ratio)
In short: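 Cells carrying a p53-responsive bla reporter are treated with test compounds for 16 h at 37 C; beta-lactamase activity is then detected with LiveBLAzer B/G FRET substrate after 2 h at room temperature.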

[10] = target: 5-hydroxytryptamine receptor 2A (Homo sapiens) (UniProt P28223); test: 5-hydroxytryptamine receptor 2A (HTR2A) small molecule antagonists, cell-based qHTS assay (AID 1963586); note: nearly all actives have a fitted effect of over 45% in size
Sequence of 5-hydroxytryptamine receptor 2A (Homo sapiens) (P28223 whole entry, looked up): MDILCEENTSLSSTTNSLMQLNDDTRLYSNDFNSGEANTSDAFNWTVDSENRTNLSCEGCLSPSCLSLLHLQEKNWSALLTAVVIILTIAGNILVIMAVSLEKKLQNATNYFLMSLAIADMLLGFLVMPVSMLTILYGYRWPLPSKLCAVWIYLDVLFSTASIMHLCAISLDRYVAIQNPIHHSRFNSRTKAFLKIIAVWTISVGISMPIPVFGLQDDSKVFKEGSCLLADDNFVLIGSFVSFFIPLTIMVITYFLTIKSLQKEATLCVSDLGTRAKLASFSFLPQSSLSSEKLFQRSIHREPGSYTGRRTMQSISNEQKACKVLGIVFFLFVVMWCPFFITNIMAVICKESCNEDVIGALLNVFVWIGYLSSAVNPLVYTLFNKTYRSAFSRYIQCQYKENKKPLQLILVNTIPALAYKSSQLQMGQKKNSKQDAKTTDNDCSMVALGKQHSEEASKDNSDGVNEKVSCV
In short: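 CHO cells stably expressing human HTR2A were plated for 18 h at 37 C, then loaded with calcium dye for 1 h. Compounds were preincubated 5 min at room temperature before DOI (4 nM solution) was added. Kinetic fluorescence was read for 3 min.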

[11] = target: 5-hydroxytryptamine receptor 2A (Homo sapiens) (UniProt P28223); test: 5-hydroxytryptamine receptor 2A (HTR2A) small molecule agonists, cell-based qHTS assay (AID 1963587); note: nearly all actives have a fitted effect of over 30% in size
In short: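 HTR2A-CHO cells, plated 18 h at 37 C/5% CO2, dye-loaded 1 h at 37 C; compounds in DMSO added by pin tool (agonist mode). Intracellular calcium flux read as kinetic fluorescence on FDSS over 2 min at 1 s intervals.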

[12] = target: Muscarinic acetylcholine receptor M1 (Homo sapiens) (UniProt P11229); test: Cholinergic receptor muscarinic 1 (CHRM1) small molecule antagonists, cell-based qHTS assay (AID 1963588); note: nearly all actives have a fitted effect of over 40% in size
Sequence of Muscarinic acetylcholine receptor M1 (Homo sapiens) (P11229 whole entry, looked up): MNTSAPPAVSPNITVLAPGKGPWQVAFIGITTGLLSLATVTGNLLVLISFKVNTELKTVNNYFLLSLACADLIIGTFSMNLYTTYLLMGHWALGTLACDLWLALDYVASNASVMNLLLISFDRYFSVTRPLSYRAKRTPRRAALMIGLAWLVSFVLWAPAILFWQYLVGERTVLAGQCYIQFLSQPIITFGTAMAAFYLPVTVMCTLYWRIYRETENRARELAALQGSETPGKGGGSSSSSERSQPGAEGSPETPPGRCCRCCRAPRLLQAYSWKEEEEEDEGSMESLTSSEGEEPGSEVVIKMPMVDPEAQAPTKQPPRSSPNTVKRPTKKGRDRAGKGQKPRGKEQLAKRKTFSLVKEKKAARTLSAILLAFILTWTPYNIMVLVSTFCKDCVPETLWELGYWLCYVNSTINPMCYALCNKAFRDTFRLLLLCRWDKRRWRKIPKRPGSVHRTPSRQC
In short: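 Compounds were tested at 15 concentrations in three independent runs. Dye-loaded CHRM1-CHO cells were exposed 5 min at room temperature before stimulation by acetylcholine added at 50nM. Intracellular calcium was read kinetically on FDSS for 3 min.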

[13] = target: Muscarinic acetylcholine receptor M1 (Homo sapiens) (UniProt P11229); test: Cholinergic receptor muscarinic 1 (CHRM1) small molecule agonists, cell-based qHTS assay (AID 1963589); note: nearly all actives have a fitted effect of over 35% in size
In short: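 Cells were plated and incubated 18 h at 37 C/5% CO2, loaded with calcium dye for 1 h at 37 C, then treated with compounds in DMSO. Fluorescence was recorded kinetically at 1 sec intervals.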

[14] = cAMP Responsive Elements (CRE) small molecule agonists, cell-based qHTS assay (AID 1963590)
In short: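 Cells carrying a CRE-driven beta-lactamase reporter (HEK 293T) are seeded, incubated overnight (18 h), and treated with test compounds for 3 h at 37 C; reporter activity is then detected with a FRET substrate after 2 h at room temperature.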

[15] = cAMP Responsive Elements (CRE) small molecule antagonists, cell-based qHTS assay (AID 1963591; active = well fitted inhibition curve with a large enough effect in the signal ratio in the repeat runs, not every such curve was filed as active; the % refers to the signal ratio)
In short: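 Cells (CRE-bla HEK 293T, DMEM with 10% dialyzed FBS and 25 mM HEPES) are seeded and incubated 18 h. Compounds are added with NKH477 agonist at 0.25 uM final for 3 h, then FRET substrate for 2 h.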

[16] = target: Beta-2 adrenergic receptor (Homo sapiens) (UniProt P07550); test: Adrenergic beta2 receptor (ADRB2) small molecule antagonists, cell-based qHTS assay (AID 1963592); note: series mostly up to about 92 µM; nearly all actives have a fitted effect of over 50% in size
Sequence of Beta-2 adrenergic receptor (Homo sapiens) (P07550 whole entry, looked up): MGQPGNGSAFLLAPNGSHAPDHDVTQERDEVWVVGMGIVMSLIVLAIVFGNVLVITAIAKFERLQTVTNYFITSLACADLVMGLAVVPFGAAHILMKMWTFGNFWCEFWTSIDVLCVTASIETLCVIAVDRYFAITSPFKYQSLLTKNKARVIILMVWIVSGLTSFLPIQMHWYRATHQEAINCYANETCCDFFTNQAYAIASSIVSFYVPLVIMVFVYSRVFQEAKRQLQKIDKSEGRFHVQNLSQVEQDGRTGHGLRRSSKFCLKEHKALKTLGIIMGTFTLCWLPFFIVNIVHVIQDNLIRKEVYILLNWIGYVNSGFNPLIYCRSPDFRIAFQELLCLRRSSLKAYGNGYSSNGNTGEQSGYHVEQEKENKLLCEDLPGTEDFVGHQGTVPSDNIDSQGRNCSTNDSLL
In short: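 Assay format: CHO-ADRB2 cells, 18-20hr seeding at 37C/5% CO2, then compound plus 1nM isoproterenol agonist mix for 0.5hr RT. Homogeneous time-resolved fluorescence cAMP detection after 1hr, expressed as 665/615 nm ratio.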

[17] = target: Beta-2 adrenergic receptor (Homo sapiens) (UniProt P07550); test: Adrenergic beta2 receptor (ADRB2) small molecule agonists, cell-based qHTS assay (AID 1963593);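 note: CHO cells stably overexpressing human ADRB2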
In short: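 CHO cells stably over-expressing ADRB2 were plated overnight at 37C, then dosed with compounds plus a stimulation mix containing 100uM IBMX and 25uM Ro-20-1724 for 0.5hr at room temperature. cAMP was measured by HTRF competition, 1hr.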

[18] = target: D(2) dopamine receptor (Homo sapiens) (UniProt P14416); test: Dopamine D2 receptor (DRD2) small molecule agonists, cell-based qHTS assay (AID 1963594); note: nearly all actives have a fitted effect of over 35% in size
Sequence of D(2) dopamine receptor (Homo sapiens) (P14416 whole entry, looked up): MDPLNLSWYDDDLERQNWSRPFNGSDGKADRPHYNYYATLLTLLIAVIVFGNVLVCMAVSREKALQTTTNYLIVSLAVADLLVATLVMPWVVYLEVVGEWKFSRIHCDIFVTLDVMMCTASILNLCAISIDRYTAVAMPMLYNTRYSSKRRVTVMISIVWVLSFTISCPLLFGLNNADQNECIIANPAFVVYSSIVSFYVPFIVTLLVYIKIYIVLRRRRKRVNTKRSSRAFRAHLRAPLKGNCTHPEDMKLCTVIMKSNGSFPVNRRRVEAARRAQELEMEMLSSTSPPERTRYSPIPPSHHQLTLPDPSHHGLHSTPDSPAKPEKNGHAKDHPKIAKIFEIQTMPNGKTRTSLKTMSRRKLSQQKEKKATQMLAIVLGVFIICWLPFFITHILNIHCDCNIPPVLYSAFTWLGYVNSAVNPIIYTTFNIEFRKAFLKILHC
In short: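 HEK293 cells stably expressing DRD2 were cultured 24 h at 37 C, then given Ro20-1724 (0.1 mM final) and compounds for 10 min at room temperature. NKH477 (200nM) was then added for 30 min. cAMP was read by HTRF.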

[19] = target: D(2) dopamine receptor (Homo sapiens) (UniProt P14416); test: Dopamine D2 receptor (DRD2) small molecule antagonists, cell-based qHTS assay (AID 1963595; active = well fitted inhibition curve with a large enough effect in the signal ratio in the repeat runs, with a control signal flat; the % refers to the signal ratio)
In short: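 HTRF cAMP read-out at 665 and 620 nm emission (340 nm excitation). Antagonist mode: compounds were tested against 12 nM quinpirole in DRD2-HEK293 cells, with 200 nM NKH477 raising cAMP and 0.1 mM Ro20-1724 blocking its breakdown.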

[20] = p53 small molecule agonists, cell-based qHTS assay with human liver microsomes (AID 1963577)
In short: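 p53RE-bla reporter cells were pre-incubated 5 h at 37 C, then treated with compounds plus human liver microsomes (0.5 mg/mL final) and NADPH (0.5 mg/mL final) for 16 h at 37 C. Beta-lactamase activity was read by LiveBLAzer fluorescence after 2 h at room temperature.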

Measured: Potency

CCN(CC)CC(=O)OCC(=O)[C@@]1(O)CC[C@H]2[C@@H]3CCC4=CC(=O)CC[C@]4(C)[C@H]3[C@@H](O)C[C@@]21C
not listed: [20]
inactive: all other assays above

CC1CCC(C(C)C)C(O)C1 (configuration not stated)
not listed: [5] | [7] | [9] | [20]
inactive: all other assays above

CCCCCCS
not listed: [6] | [12] | [17]
inactive: all other assays above

CCC(C)C(=O)OCCc1ccccc1 (configuration not stated)
not listed: [2] | [14]
inactive: all other assays above

CCCCCCCCCCCCCCC(=O)O
not listed: [2] | [14] | [17]
inactive: all other assays above

Cc1ccc(S(=O)(=O)NC2CCCCC2)cc1
not listed: [2] | [18]
inactive: all other assays above

Clc1ccc2c(Cl)ccnc2c1
not listed: [2] | [15] | [16]
inactive: all other assays above

Cn1cnc2c(F)c(Nc3ccc(Br)cc3Cl)c(C(=O)NOCCO)cc21
not listed: [2]
inactive: all other assays above

CC(C)(CO)[C@@H](O)C(=O)NCCC(=O)O
not listed: [2] | [15] | [16] | [19]
inactive: all other assays above

Oc1c(Cl)ccc(Cl)c1Cl
not listed: [3] | [6] | [12] | [17] | [20]
inactive: all other assays above

Cc1ccc(N)cc1[N+](=O)[O-]
not listed: [2] | [12] | [17]
inactive: all other assays above

CC1(C)[C@H](C(=O)OCc2cccc(Oc3ccccc3)c2)[C@@H]1C=C(Cl)Cl
not listed: [2] | [12] | [17]
inactive: all other assays above

COc1cc(Cl)ccc1Cl
not listed: [3] | [11] | [12] | [17]
inactive: all other assays above

Cc1sccc1Br
not listed: [2] | [11]
inactive: all other assays above

Oc1ccccc1O
not listed: [3] | [8] | [9] | [10] | [11] | [12] | [13] | [17]
inactive: all other assays above
